The AC50 is the concentration giving half of the maximal activity seen.

Inconclusive results are not listed. Some compounds were tested as several samples or in several runs, with calls that do not always agree. Calls of active or inactive are those of the source. Rule for the calls: active = hit-call score of the fitted dose curve at least 0.9, where 1 is the maximum; inconclusive = response in the unintended direction; inactive = score below 0.9.

Peroxisome proliferator-activated receptor gamma (Homo sapiens), sequence (P37231 whole entry, looked up): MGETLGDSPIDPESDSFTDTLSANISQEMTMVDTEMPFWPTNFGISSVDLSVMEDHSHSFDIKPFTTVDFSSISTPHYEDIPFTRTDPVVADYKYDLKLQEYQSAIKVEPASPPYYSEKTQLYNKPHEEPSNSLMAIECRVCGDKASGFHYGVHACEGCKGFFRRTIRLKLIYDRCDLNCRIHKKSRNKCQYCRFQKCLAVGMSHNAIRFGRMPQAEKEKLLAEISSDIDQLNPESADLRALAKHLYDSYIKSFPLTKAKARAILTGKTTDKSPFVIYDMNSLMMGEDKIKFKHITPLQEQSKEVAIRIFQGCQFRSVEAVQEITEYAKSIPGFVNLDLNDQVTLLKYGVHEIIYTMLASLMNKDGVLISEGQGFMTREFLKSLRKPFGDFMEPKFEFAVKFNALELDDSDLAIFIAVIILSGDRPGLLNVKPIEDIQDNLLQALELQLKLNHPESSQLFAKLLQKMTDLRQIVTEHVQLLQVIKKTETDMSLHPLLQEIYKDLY

The assay deals with Peroxisome proliferator-activated receptor gamma (Homo sapiens) (UniProt P37231). Kind of assay: ATG_PPARg_TRANS: Attagene TRANS-FACTORIAL HepG2 Assay for human Peroxisome Proliferator-activated Receptor-gamma (PPARg) (AID 2283007). The method, then:
ATG_TRANS is a cell-based, multiplexed-readout assay that uses HepG2, a human liver cell line, with measurements taken at 24 hours after chemical dosing in a 24-well plate.ATG_PPARg_TRANS is one of 30 assay component(s) measured or calculated from the ATG_TRANS assay. It is designed to make measurements of mRNA induction, a form of inducible reporter, as detected with fluorescence intensity signals by Reverse transcription polymerase chain reaction (RT-PCR) and Capillary electrophoresis technology.Data from the assay component ATG_PPARg_TRANS was analyzed into 1 assay endpoint. This assay endpoint, ATG_PPARg_TRANS, was analyzed in the positive analysis fitting direction relative to DMSO as the negative control and baseline of activity. Using a type of inducible reporter, measures of mRNA for gain-of-signal activity can be used to understand the reporter gene at the transcription factor-level as they relate to the gene PPARG. Furthermore, this assay endpoint can be referred to as a primary readout, because this assay has produced multiple assay endpoints where this one serves a reporter gene function. To generalize the intended target to other relatable targets, this assay endpoint is annotated to the nuclear receptor intended target family, where the subfamily is non-steroidal.
Human liver HepG2 cells are transiently transfected with multiple reporter transcription units (MRTUs) in 6-well plates using FuGene 6 reagent (Roche; 3 ml FuGene/1 mg DNA). The MRTU constructs are regulated by a cis-regulating element (promoter). […] A major difference between the CIS and TRANS system is that in CIS activities of endogenous TFs are measured, whereas the TRANS assay evaluates changes in activities of exogenous, chimeric NR-Gal4 proteins. […] At the end of 24 hour incubation, total RNA was isolated using TriZol reagent (Invitrogen). The isolated RNA is then reverse-transcribed using oligo(dT) primer and Mo-MLV reverse transcriptase (Invitrogen) with DNAse I (Ambion) treatment for 30 min. The one-tenth of the produced cDNA was amplified by PCR using Taq DNA polymerase (Invitrogen) and two reporter sequence-specific primers. The PCR products were fluorescently labeled by primer extension with 6-arboxyfluorescein (6-FAM) 5'-labeled reporter sequence-specific primer (2 min at 95 C, 20 s at 68 C and 10 min at 72 C) and these products were digested with 5U of HpaI (New England Biolabs) for 2h at 37 C. The fragments were purified using Qiaquick PCR columns (Qiagen), analyzed on an ABI 3130xL genetic analyzer (Applied Biosystems) with peak positions identified by using a set of X-rhodamine (ROX)-labeled MapMarker1000 molecular weight standards (BioVentures). The raw capillary electrophoresis data was processed using Attagraph software (Attagene).
For the compound `OC[C@H]1O[C@@H](O[C@H]2[C@H](O)[C@@H](O)[C@H](O)O[C@@H]2CO)[C@H](O)[C@@H](O)[C@H]1O`, the result was inactive.

Turning to `CN(C)c1ccc(C=O)cc1`, the compound was classed as inactive.

`CCC(=O)OC(C)(C)C1CC=C(C)CC1` (stereo not given): the compound was called inactive.

As for `CCCCC/C=C\C=C\C(=O)OCC`, the concentration at half-maximal activity (AC50) was 28.5 µM (active).

In the case of `CCOC(=O)CC(C)C`, the outcome was inactive.

For the compound `NC(=O)c1cccnc1`, the compound was called inactive.

Consider `CC(=O)CCC(=O)O`, for which the call was inactive.

Regarding `CC(C)COC(=O)c1ccccc1O`, the outcome was inactive.

Take `CCn1cc(C(=O)O)c(=O)c2ccc(C)nc21`: the call was inactive.

On to `CC(=O)OC(C)(C)C`, for which the outcome was inactive.

Consider `CC(=O)Oc1c(C)c(C)c2c(c1C)CC[C@@](C)(CCC[C@H](C)CCC[C@H](C)CCCC(C)C)O2`, for which the compound was called inactive.

Take `CC/C=C\CCOC(C)OCC` (stereo not given): the compound was called inactive.

As to `CC(C)N1C(=O)c2ccccc2C1=O`, the compound was classed as inactive.

For `CCCCCCCCSCc1cc(C)c(O)c(CSCCCCCCCC)c1`, the compound was classed as inactive.

Take `CNC(=C[N+](=O)[O-])NCCSCc1ccc(CN(C)C)o1`: the result was inactive.

`COc1cc(OC)c2ccc(=O)oc2c1`: the outcome was inactive.

Take `CCC(=O)OCC=Cc1ccccc1`: the call was inactive.

For the compound `Nc1ccn([C@H]2CC[C@@H](CO)O2)c(=O)n1`, the compound was called inactive.

Regarding `CC1=CC(O)CC(C)(C)C1` (stereo not given), the call was inactive.

On to `CCCCOCCOC(=O)c1ccccc1C(=O)OCCOCCCC`, for which the half-maximal activity concentration (AC50) was 27.5 µM (active).

Consider `CCCCCCCCCCOC(=O)c1ccccc1C(=O)OCCCCCCCC`, for which the call was inactive.

On to `CC(CCO)CC(C)(C)C` (stereo not given), for which the compound was called inactive.

In the case of `NS(=O)(=O)c1cc(C(=O)O)c(NCc2ccco2)cc1Cl`, the AC50 is 42.7 µM (active).

As for `ClCCOCCOCCCl`, the compound was classed as inactive.

Consider `C=COCC1CCC(COC=C)CC1` (stereo not given), for which the outcome was inactive.

Take `C[N+](C)(C)CCO`: the compound was called inactive.

As to `CN(C)CCC=C1c2ccccc2CCc2ccccc21`, the compound was classed as inactive.

On to `CCCCOCC(C)OCC(C)O` (stereo not given), for which the outcome was inactive.

Turning to `C=C(C)C(=O)OCCOCCOC(=O)C(=C)C`, the call was inactive.

`O=C(c1ccc(OCCN2CCCCC2)cc1)c1c(-c2ccc(O)cc2)sc2cc(O)ccc12`: the compound was called inactive and the half-maximal activity concentration (AC50) is 13.7 µM (active) [middle of 4 runs].

In the case of `C/C=C(\C)C(=O)OC/C=C(\C)CCC=C(C)C`, the AC50 was 12.3 µM (active).

Take `NC(=O)c1c(Cl)cccc1Cl`: the result was inactive.

Take `C=CCOC(=O)/C=C\C(=O)OCC=C`: the half-maximal activity concentration (AC50) is 1.96 µM (active).

Turning to `CCCCN(CCO)CCO`, the result was inactive.

`CCCCCCOC(C)=O`: the call was inactive.

Turning to `CC/C=C\CCCCO`, the compound was classed as inactive.

As to `CC/C=C\C#N`, the outcome was inactive.

With `Cc1cc(O)c(C)c(C)c1O`, the AC50 is 32.4 µM (active).

Regarding `COc1ccc(C(C)=O)cc1`, the call was inactive.

The values above are taken from PubChem BioAssay (EPA / NIEHS).
